The full list was thinned out, with hits kept by preference.
Dicer processing: inhibitors of human Dicer processing of pre-microRNA | Q9UPY3 | actives 6% (n = 47,000) | cat-ELCCA pre-miR-21 Dicer processing, chemiluminescence; hits give high values | z-score at 25 µM; in the data active means z-score above about 3, passing the limit was not always enough;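 further: plate controls were vehicle for no effect and no enzyme for full effect; higher signal means more uncleaved substrate so more Dicer inhibition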
* = called active by the depositor.

SMILES | Dicer processing
Cc1ccsc1/C=C/c1cc(C(F)(F)F)[nH]c(=O)n1 | 1.09
CCn1ccnc1C(O)c1ccc(C)cc1 (stereo not given) | 3.06*
CSC1=C(C#N)C(=O)NC(c2c(Cl)cccc2Cl)S1 (stereo not given) | -0.3
Clc1ccc(Cc2nc(-c3ccccc3)cs2)cc1 | -0.36
N#Cc1c(-c2ccc(Cl)cc2)[nH]c(SCc2ccccc2)nc1=S | 3.55*
Cc1ccc(S(=O)(=O)c2ccc(Cl)cc2)cc1S(=O)(=O)NCc1ccco1 | 0.56
COc1ccc(N2CSCc3nc4ccccc4n3C2)cc1 | -0.04
Fc1cccc(Cl)c1CO/N=C/c1ccc(Cl)cc1Cl | 1.6
N#C/C(=C1/SC=C(c2ccccc2)N1c1ccccc1)c1nc2ccccc2[nH]1 | 6.69
COc1ccc(C2Nc3ccccc3-c3nnc(SC)nc3O2)cc1OC (stereo not given) | 2.44
Cc1c(Cl)cccc1Nc1nc(C(C)(C)C)cs1 | -1.95
CCCCCSc1nnc(N)s1 | 4.61*
Nc1cc(NC(=O)c2ccccc2O)ccc1Cl | 5.62*
CCCC(=O)N1c2ccccc2-c2nnc(SC)nc2OC1c1cccnc1 (stereo not given) | -0.36
CC(=O)c1ccc2c(c1)N(CCCN1CCC(CCO)CC1)c1ccccc1S2 | 79.6
CN(Cc1ccccc1)C(=S)Nc1ccc(Cl)cc1 | 0.25
Cn1ccnc1C(O)c1ccccc1 (stereo not given) | 1.26
Cn1c(=O)c2c(-c3ccc(F)cc3)cc(-c3cccc(F)c3)nc2n(C)c1=O | 2.23
Cc1ccc(C(NC(=O)C(C)C)c2cc(Cl)c3cccnc3c2O)cc1 (stereo not given) | 1.66
Cc1cccn2cc(-c3ccc(NS(=O)(=O)c4ccc(Br)cc4)cc3)nc12 | 7.94*
Cc1cc2n(n1)C(c1ccccc1O)Nc1ccccc1-2 (stereo not given) | 0.37
CO[C@H]1/C=C/O[C@@]2(C)Oc3c(C)c(O)c4c(O)c(c(/C=N/N5CCN(C6CCCC6)CC5)c(O)c4c3C2=O)NC(=O)/C(C)=C\C=C\[C@H](C)[C@H](O)[C@@H](C)[C@@H](O)[C@@H](C)[C@H](OC(C)=O)[C@@H]1C | -0.38
COc1ccc(C(=O)Oc2ccc(Cl)c3cccnc23)cc1OC | 4.55*
COc1ccc(C2C3CCc4ccccc4C3=NN2c2ccccc2)cc1 (stereo not given) | 2.78
O=C(N=S1CCN(c2ncc(C(F)(F)F)cc2Cl)CC1)c1ccccc1 | -0.31
SMILES | Dicer processing
Cc1c(NC(=O)c2ccco2)cc2c(c1[N+](=O)[O-])C(C)(C)CC2(C)C | -0.47
COc1ccc(-c2nc3c([nH]2)c(=O)n(C)c(=O)n3C)c(OC)c1 | -0.42
COc1ccc(C2=NN3C(C2)c2cc(Cl)ccc2OC3c2ccncc2)cc1 (stereo not given) | 9.08*
Cc1cc(C)c2c(c1)-c1cc(C)nn1C(c1ccccc1O)N2 (stereo not given) | -0.3
CC(=O)ON1C(=O)c2cccc3cccc(c23)C1=O | 1.23
O=C(Oc1ccc(Cl)cc1)c1ccc2nsnc2c1 | -0.79
O=C(O)C1CC(=O)N(c2ccc(-c3csnn3)cc2)C1 (stereo not given) | -0.35
O=C1CC(NCc2ccc(Cl)cc2)C(=O)N1c1ccc(Br)cc1 (stereo not given) | -3.31
Cc1c(-c2ccc(Cl)cc2)nc(N)c(C#N)c1-c1ccco1 | 0.75
Cn1c(=O)[nH]c(=O)c2c1nc(Br)n2CC(O)COc1ccc2ccccc2c1 (stereo not given) | -0.39
